Bioassay records deposited in PubChem by several laboratories.
HSF1 inhib = HSF1 inhibition; actives 0.77% (n = 300,000); activity change, negative = inhibition, % at 7.5 µM (by protocol); NIH3T3-HGL HSE-luciferase, MG132-induced, luminescence 8 h; active compounds read low;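 active = more than half of replicate wells show activity change below -50%, luminescence cut by over half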;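 note: luciferase reports HSF-1 transcriptional activity via heat shock element; 0% = median of DMSO wells and -100% = zero luminescence signal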
HSF1 activator = increases HSF-1 driven luciferase reporter signal; NIH3T3-HGL HSF-1 luciferase reporter, MG132, 8 h; 100% = twice DMSO control signal; activation, % at 9 µM; actives 1.7% (n = 300,000); AID 504408;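 active = mean replicate activation of at least 50% with a set share of replicates each reaching 50%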;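 note: 0% = median of the neutral control wells and 100% = twice that signal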
AHR activator = activates the human aryl hydrocarbon receptor. AHR-responsive luciferase reporter cells, luminescence. activation, % at 5 µM. actives 2.5% (n = 320,000); in the data active = activation above about 47%;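 note: 0% = vehicle wells and 100% = reference agonist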
FXN GAA850 act = frataxin GAA850 promoter activation; activation, % at 6 µM; actives 0.56% (n = 360,000); HEK293 lucGAA850 FXN promoter luciferase reporter, 24 h; percent of 10 µM SAHA response;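 active = activation above the average of all compounds screened plus 3 SD, cutoff fixed separately per campaign, cut at about 7.5% in these data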;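 note: 0% = DMSO wells and 100% = 10 µM SAHA wells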
Numbers without * were called inactive. In the library only some 4.6% were active in any assay of this set; here they are far more common.

Results for Cc1ccc(-c2csc(NC(=S)NC(=O)c3cccs3)n2)cc1 ?
HSF1 inhib: 7; HSF1 activator: 4; AHR activator: 1; FXN GAA850 act: 1

How did COc1ccc(N2CC(C(=O)OCC(=O)Nc3cccc(C)c3)CC2=O)cc1 (centres undefined) do in these assays?
HSF1 inhib: 0; HSF1 activator: -14; AHR activator: -1; FXN GAA850 act: -4

Results for O=c1oc2cc(Cl)ccc2n1CSc1nc2ccccc2s1 ?
HSF1 inhib: 63; HSF1 activator: 104*; AHR activator: 40; FXN GAA850 act: 4

Results for CCc1ccc(Nc2nnc(SCC(=O)Nc3sccc3C(N)=O)s2)cc1 ?
HSF1 inhib: 5; HSF1 activator: 41; AHR activator: 60*; FXN GAA850 act: -3

How did COC(=O)c1ccccc1NC1=C/C(=N\S(=O)(=O)c2cccs2)c2ccccc2C1=O do in these assays?
HSF1 inhib: 33; HSF1 activator: 40; AHR activator: 88*; FXN GAA850 act: -7

Results for Nc1[nH]n(-c2ccccc2)c(=O)c1N=Nc1ccc2ncsc2c1 ?
HSF1 inhib: -6; HSF1 activator: 1; AHR activator: 56*; FXN GAA850 act: -1

How did Cc1ccc(C(=O)/C=C/NNC(=O)c2ccccc2O)cc1 do in these assays?
HSF1 inhib: 18; HSF1 activator: 53*; AHR activator: 28; FXN GAA850 act: 2

Results for CCc1ccc(CN(C)C(=O)CCc2nc3ccccc3n(-c3ccc(OC)cc3)c2=O)cc1 ?
HSF1 inhib: 41; HSF1 activator: 70*; AHR activator: -1; FXN GAA850 act: -3

Results for CCN=c1scc(-c2ccc(F)cc2)n1/N=C/c1ccccn1 ?
HSF1 inhib: 10; HSF1 activator: 34; AHR activator: -3; FXN GAA850 act: 8.8*

Results for CCS(=O)(=O)Nc1ccc2[nH]c(=O)[nH]c2c1 ?
HSF1 inhib: 28; HSF1 activator: 78*; AHR activator: 2; FXN GAA850 act: 0

What do the screens show for `N#CC1=C(N)NC(SCC(=O)O)=C(C#N)C12CCCC2`?
HSF1 inhib: 1; HSF1 activator: 4; AHR activator: 0; FXN GAA850 act: 1

How did COc1ccc(-c2cn3cc(C)ccc3n2)cc1Br do in these assays?
HSF1 inhib: 42; HSF1 activator: 66*; AHR activator: 4; FXN GAA850 act: 6

What do the screens show for `O=C(N/N=C/c1cn(-c2ccccc2)nc1-c1cccnc1)c1cccnc1`?
HSF1 inhib: -21; HSF1 activator: -36; AHR activator: 20; FXN GAA850 act: -1

What do the screens show for `Cc1cc([N+](=O)[O-])ccc1NC(=O)CCC(=O)N1CCCCC1`?
HSF1 inhib: -77*; HSF1 activator: -80; AHR activator: -4; FXN GAA850 act: 1

What do the screens show for `CCOC(=O)c1sc2ncn(C(C)C(=O)OC)c(=O)c2c1C` (centres undefined)?
HSF1 inhib: -2; HSF1 activator: 3; AHR activator: -2; FXN GAA850 act: 0

Results for COc1ccc(CNC(=O)Cn2nc(Cc3cccnc3)c3ccccc3c2=O)cc1 ?
HSF1 inhib: -3; HSF1 activator: 6; AHR activator: 2; FXN GAA850 act: 2

How did CCOC(=O)c1sc(=NC(=O)c2cccs2)n(C)c1C do in these assays?
HSF1 inhib: 29; HSF1 activator: 53*; AHR activator: 38; FXN GAA850 act: 7

Results for CCc1cc2cc(C(=O)Nc3ccccc3F)sc2s1 ?
HSF1 inhib: 36; HSF1 activator: 57*; AHR activator: -10; FXN GAA850 act: 3

What do the screens show for `Cc1[nH]c2ccccc2c1N=Nc1ccc(F)cc1`?
HSF1 inhib: 4; HSF1 activator: -1; AHR activator: 67*; FXN GAA850 act: 3

How did COc1ccccc1N1CCN(c2cc(=O)n(-c3ccc(Cl)cc3)c(=O)[nH]2)CC1 do in these assays?
HSF1 inhib: 1; HSF1 activator: 1; AHR activator: -2; FXN GAA850 act: 3

What do the screens show for `CC1(C)C(=O)N(c2ccccc2)C1c1ccccc1O` (centres undefined)?
HSF1 inhib: -2; HSF1 activator: 13; AHR activator: 0; FXN GAA850 act: -1

What do the screens show for `CN(C)/C=N/c1nccc(-c2cccs2)n1`?
HSF1 inhib: -3; HSF1 activator: -5; AHR activator: -3; FXN GAA850 act: 2

How did Fc1cccc(/C=N/Nc2ccccn2)c1 do in these assays?
HSF1 inhib: 24; HSF1 activator: 37; AHR activator: 11; FXN GAA850 act: 7

Results for CC(C)Oc1ccc(CNC(=S)N/N=C/c2ccc([N+](=O)[O-])cc2)cc1 ?
HSF1 inhib: -67*; HSF1 activator: -74; AHR activator: 1; FXN GAA850 act: 0

How did COc1ccccc1CNC(=O)CCc1nnc2ccc(NCCCN3CCCC3=O)nn12 do in these assays?
HSF1 inhib: -11; HSF1 activator: -11; AHR activator: 0; FXN GAA850 act: 0

Results for O=C(NC1=NCCS1)C1CC(=O)N(c2ccc(F)cc2)C1 (centres undefined) ?
HSF1 inhib: 40; HSF1 activator: 87*; AHR activator: -4; FXN GAA850 act: -1

How did CC1Cc2ccccc2N1C(=O)C1CC(=O)N(c2ccccc2)C1 (centres undefined) do in these assays?
HSF1 inhib: -3; HSF1 activator: -14; AHR activator: -1; FXN GAA850 act: 2

How did COc1ccc(NC(=O)CN(C)S(=O)(=O)c2ccc3c(c2)CCC(=O)N3)c(OC)c1 do in these assays?
HSF1 inhib: -86*; HSF1 activator: -90; AHR activator: 0; FXN GAA850 act: -1

Results for CC1(C)CCCN(Cc2c(O)ccc3c(=O)c(-c4nc5ccccc5s4)c(N)oc23)C1 ?
HSF1 inhib: 52; HSF1 activator: 79*; AHR activator: 10; FXN GAA850 act: 2

Results for Cc1ccccc1OCC(=O)NCCCNC(=O)c1cccnc1 ?
HSF1 inhib: 14; HSF1 activator: 56*; AHR activator: 9; FXN GAA850 act: 2

How did O=C(NC(=S)NCCc1ccccc1)c1ccccc1 do in these assays?
HSF1 inhib: 14; HSF1 activator: 24; AHR activator: 69*; FXN GAA850 act: 4

Results for O=C(N/N=C(\c1ccccc1)c1cccnc1)c1cccc(F)c1 ?
HSF1 inhib: 100; HSF1 activator: 127*; AHR activator: 5; FXN GAA850 act: 2

How did CN(C)CCCN(C(=O)c1cc(-c2cccs2)nc2ccccc12)c1nc2c(F)cccc2s1 do in these assays?
HSF1 inhib: -4; HSF1 activator: 6; AHR activator: 9; FXN GAA850 act: 1

How did CCCC[C@@H]1CNCCN1CCCc1cc(OC)c(OC)c(OC)c1 do in these assays?
HSF1 inhib: 5; HSF1 activator: 0; AHR activator: 0; FXN GAA850 act: 1

Results for CCN(CC)CCN1C(=O)C(=O)/C(=C(/O)c2c(C)[nH]c(C(=O)OC)c2C)C1c1ccco1 (centres undefined) ?
HSF1 inhib: -6; HSF1 activator: 4; AHR activator: 3; FXN GAA850 act: 2
